{"source": "paper PMC12820563", "about": "“FoxP3 forms a head-to-head dimer in vivo and stabilizes its multimerization on adjacent microsatellites”", "note": "In all, about 16,000 sequences were measured (“rpm ratio (pull-down/input)”: median about 0.94, highest 2% from about 1.7 on). Only a selection was taken, and the highest values are over-represented in it overall."}
{"biological_target": "T1, MBP-FoxP1dN (Mus musculus, UniProt P58462 326-579)", "T1 sequence": "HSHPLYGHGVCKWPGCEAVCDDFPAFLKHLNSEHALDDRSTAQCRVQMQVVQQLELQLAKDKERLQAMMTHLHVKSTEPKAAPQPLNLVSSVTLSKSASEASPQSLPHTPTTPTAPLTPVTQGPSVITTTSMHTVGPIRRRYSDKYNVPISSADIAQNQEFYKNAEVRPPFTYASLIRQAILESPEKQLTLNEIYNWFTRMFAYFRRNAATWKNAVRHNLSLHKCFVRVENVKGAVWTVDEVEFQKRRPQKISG", "experiment": "PD-seq (MBP pull-down with sequencing); 20 mM Tris-HCl pH 7.5, 100 mM NaCl, 1.5 mM MgCl2, 0.4 uM protein, 0.1 uM dsDNA library, 30 min, room temperature, amylose pull-down; high values mean tight binding", "conditions": "protein: recombinant; tags: His6-MBP; chain copies: 2; dsDNA, one strand shown", "procedure,_shortened": "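In Tris pH 7.5 buffer with NaCl and MgCl2, 0.4 µM His6-MBP-tagged mouse FoxP3 or FoxP1 fragment lacking the N-terminus, from E. coli, met 0.1 µM Klenow-filled double-stranded degenerate DNA library for 30 min at room temperature. Three washes on amylose resin followed capture of the complexes, then proteinase K release of DNA, PCR barcoding and Illumina sequencing. Binding is taken as pooled-replicate reads-per-million enrichment of pull-down relative to input.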"}
{"sequence": "GATGATTGTTCTCCCAGCTGATGAATTATCAACATCGAGTAAACAAATTTTCCTAATCTTTCTGTTCAAGCGCCATCTAC", "binding signal": "2.09 RPM ratio (pull-down/input)"}
{"sequence": "GATGATTGTTCTCCCAGCTGATGAATTAGTTGCATCGAGTAAACAAATTTTCCTAATCTTTCTGTTCAAGCGCCATCTAC", "binding signal": "1.65 RPM ratio (pull-down/input)"}
{"sequence": "GATGATTGTTCTCCCAGCTGATGAATTGTAATTATCGAGTAAACAAATTTTCCTAATCTTTCTGTTCAAGCGCCATCTAC", "binding signal": "1.54 RPM ratio (pull-down/input)"}
{"sequence": "GATGATTGTTCTCCCAGCTGATGAATTCACCATATCGAGTAAACAAATTTTCCTAATCTTTCTGTTCAAGCGCCATCTAC", "binding signal": "0.984 RPM ratio (pull-down/input)"}
{"sequence": "GATGATTGTTCTCCCAGCTGATGAATTTGATTTATCGAGTAAACAAATTTTCCTAATCTTTCTGTTCAAGCGCCATCTAC", "binding signal": "1.23 RPM ratio (pull-down/input)"}
{"sequence": "GATGATTGTTCTCCCAGCTGATGAATTAAACAACTCGAGTAAACAAATTTTCCTAATCTTTCTGTTCAAGCGCCATCTAC", "binding signal": "1.84 RPM ratio (pull-down/input)"}
{"sequence": "GATGATTGTTCTCCCAGCTGATGAATTGTTATCATCGAGTAAACAAATTTTCCTAATCTTTCTGTTCAAGCGCCATCTAC", "binding signal": "1.73 RPM ratio (pull-down/input)"}
{"sequence": "GATGATTGTTCTCCCAGCTGATGAATTCCCACGATCGAGTAAACAAATTTTCCTAATCTTTCTGTTCAAGCGCCATCTAC", "binding signal": "0.81 RPM ratio (pull-down/input)"}
{"sequence": "GATGATTGTTCTCCCAGCTGATGAATTCTAGTGGTCGAGTAAACAAATTTTCCTAATCTTTCTGTTCAAGCGCCATCTAC", "binding signal": "0.86 RPM ratio (pull-down/input)"}
{"sequence": "GATGATTGTTCTCCCAGCTGATGAATTATCTACATCGAGTAAACAAATTTTCCTAATCTTTCTGTTCAAGCGCCATCTAC", "binding signal": "1.12 RPM ratio (pull-down/input)"}
{"sequence": "GATGATTGTTCTCCCAGCTGATGAATTATGTGTTTCGAGTAAACAAATTTTCCTAATCTTTCTGTTCAAGCGCCATCTAC", "binding signal": "1.51 RPM ratio (pull-down/input)"}
{"sequence": "GATGATTGTTCTCCCAGCTGATGAATTATTGATGTCGAGTAAACAAATTTTCCTAATCTTTCTGTTCAAGCGCCATCTAC", "binding signal": "1.85 RPM ratio (pull-down/input)"}
{"sequence": "GATGATTGTTCTCCCAGCTGATGAATTACTAATATCGAGTAAACAAATTTTCCTAATCTTTCTGTTCAAGCGCCATCTAC", "binding signal": "1.73 RPM ratio (pull-down/input)"}
{"sequence": "GATGATTGTTCTCCCAGCTGATGAATTCTCATGTTCGAGTAAACAAATTTTCCTAATCTTTCTGTTCAAGCGCCATCTAC", "binding signal": "0.861 RPM ratio (pull-down/input)"}
{"sequence": "GATGATTGTTCTCCCAGCTGATGAATTTTAGCGCTCGAGTAAACAAATTTTCCTAATCTTTCTGTTCAAGCGCCATCTAC", "binding signal": "0.826 RPM ratio (pull-down/input)"}
{"sequence": "GATGATTGTTCTCCCAGCTGATGAATTCTTTTTATCGAGTAAACAAATTTTCCTAATCTTTCTGTTCAAGCGCCATCTAC", "binding signal": "1 RPM ratio (pull-down/input)"}
{"sequence": "GATGATTGTTCTCCCAGCTGATGAATTGTTTAGGTCGAGTAAACAAATTTTCCTAATCTTTCTGTTCAAGCGCCATCTAC", "binding signal": "1.93 RPM ratio (pull-down/input)"}
{"sequence": "GATGATTGTTCTCCCAGCTGATGAATTAGTAGTGTCGAGTAAACAAATTTTCCTAATCTTTCTGTTCAAGCGCCATCTAC", "binding signal": "1 RPM ratio (pull-down/input)"}
{"sequence": "GATGATTGTTCTCCCAGCTGATGAATTTTTTAGGTCGAGTAAACAAATTTTCCTAATCTTTCTGTTCAAGCGCCATCTAC", "binding signal": "0.925 RPM ratio (pull-down/input)"}
{"sequence": "GATGATTGTTCTCCCAGCTGATGAATTGTTACCTTCGAGTAAACAAATTTTCCTAATCTTTCTGTTCAAGCGCCATCTAC", "binding signal": "1.25 RPM ratio (pull-down/input)"}
{"sequence": "GATGATTGTTCTCCCAGCTGATGAATTCTGGGCTTCGAGTAAACAAATTTTCCTAATCTTTCTGTTCAAGCGCCATCTAC", "binding signal": "0.843 RPM ratio (pull-down/input)"}
{"sequence": "GATGATTGTTCTCCCAGCTGATGAATTTCGCCAGTCGAGTAAACAAATTTTCCTAATCTTTCTGTTCAAGCGCCATCTAC", "binding signal": "0.805 RPM ratio (pull-down/input)"}
{"sequence": "GATGATTGTTCTCCCAGCTGATGAATTTAATGTTTCGAGTAAACAAATTTTCCTAATCTTTCTGTTCAAGCGCCATCTAC", "binding signal": "1.15 RPM ratio (pull-down/input)"}
{"sequence": "GATGATTGTTCTCCCAGCTGATGAATTTCACCCATCGAGTAAACAAATTTTCCTAATCTTTCTGTTCAAGCGCCATCTAC", "binding signal": "0.921 RPM ratio (pull-down/input)"}
{"sequence": "GATGATTGTTCTCCCAGCTGATGAATTGCAACATTCGAGTAAACAAATTTTCCTAATCTTTCTGTTCAAGCGCCATCTAC", "binding signal": "1.75 RPM ratio (pull-down/input)"}
{"sequence": "GATGATTGTTCTCCCAGCTGATGAATTTGCATTTTCGAGTAAACAAATTTTCCTAATCTTTCTGTTCAAGCGCCATCTAC", "binding signal": "1.61 RPM ratio (pull-down/input)"}
{"sequence": "GATGATTGTTCTCCCAGCTGATGAATTTCTTTATTCGAGTAAACAAATTTTCCTAATCTTTCTGTTCAAGCGCCATCTAC", "binding signal": "0.979 RPM ratio (pull-down/input)"}
{"sequence": "GATGATTGTTCTCCCAGCTGATGAATTGTCAATATCGAGTAAACAAATTTTCCTAATCTTTCTGTTCAAGCGCCATCTAC", "binding signal": "2.23 RPM ratio (pull-down/input)"}
{"sequence": "GATGATTGTTCTCCCAGCTGATGAATTATGAATTTCGAGTAAACAAATTTTCCTAATCTTTCTGTTCAAGCGCCATCTAC", "binding signal": "1.03 RPM ratio (pull-down/input)"}
{"sequence": "GATGATTGTTCTCCCAGCTGATGAATTAAGCGCATCGAGTAAACAAATTTTCCTAATCTTTCTGTTCAAGCGCCATCTAC", "binding signal": "1.27 RPM ratio (pull-down/input)"}
{"sequence": "GATGATTGTTCTCCCAGCTGATGAATTCGTCGTGTCGAGTAAACAAATTTTCCTAATCTTTCTGTTCAAGCGCCATCTAC", "binding signal": "0.922 RPM ratio (pull-down/input)"}
{"sequence": "GATGATTGTTCTCCCAGCTGATGAATTTTTTGCGTCGAGTAAACAAATTTTCCTAATCTTTCTGTTCAAGCGCCATCTAC", "binding signal": "1.1 RPM ratio (pull-down/input)"}
{"sequence": "GATGATTGTTCTCCCAGCTGATGAATTATTATTTTCGAGTAAACAAATTTTCCTAATCTTTCTGTTCAAGCGCCATCTAC", "binding signal": "3.1 RPM ratio (pull-down/input)"}
